According to PubChem BioAssay (Tox21):
Inconclusive results are not listed. Active and inactive are the calls of the source. Unless noted, the call rests on the fitted dose curve; in most records, active means well fitted curve in the direction sought with a large enough effect in the repeat runs; inconclusive means weak or mixed curves; inactive means no such curve, though single readings can be large; an effect the other way counts as inactive or inconclusive.

Columns and labels:
[1] = qHTS assay for small molecule agonists of the p53 signaling pathway (AID 651631; calls by dose curve; further: nearly all actives have a fitted effect of over 15% in size)
How it was run: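 Read-out is beta-lactamase FRET fluorescence measured 2 h after substrate addition at room temperature, in HCT-116 cells with a p53 response element-driven reporter exposed to compounds for 16 h at 37 °C.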

[2] = qHTS assay for small molecule agonists of the p53 signaling pathway - cell viability (AID 651633; calls by dose curve;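 further: p53RE-bla HCT reporter cells with a stable beta-lactamase p53 reporter; nearly all actives have a fitted effect of over 30% in size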)
How it was run: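 Viability counter-read: CellTiter-Glo luminescence (30 min, room temperature) in the same p53RE-bla plates. These plates had been exposed to compounds for 16 h at 37 C.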

[3] = qHTS assay for small molecules that induce genotoxicity in human embryonic kidney cells expressing luciferase-tagged ATAD5 - cell viability (AID 651634; calls by dose curve; further: nearly all actives have a fitted effect of over 25% in size)
How it was run: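 Here HEK293T cells with the ATAD5 luciferase reporter are incubated with test compounds for 15.5 hr, and cytotoxicity is then gauged by measuring protease activity in live cells using fluorescence.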

[4] = qHTS assay for small molecule disruptors of the mitochondrial membrane potential - cell viability (AID 720634; calls by dose curve;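 further: human HepG2 liver cancer cells; nearly all actives have a fitted effect of over 20% in size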)
How it was run: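 Viability of HepG2 cells is scored from ATP content by luminescence; cells are exposed to compound for 1 hr at 37 C and 5% CO2, then dosed with m-MPI dye before the CellTiter-Glo reagent.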

[5] = qHTS assay to test for compound auto fluorescence at 590 nm (red) in HepG2 cells (AID 720674)
How it was run: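 1 hr compound incubation on HepG2 cells, 37 C, 5% CO2; plate read ex 540 nm / em 590 nm; intensities reported as Rose Bengal sodium equivalents.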

[6] = qHTS assay to test for compound auto fluorescence at 535 nm (green) in HepG2 cells (AID 720675)
[7] = qHTS assay to test for compound auto fluorescence at 460 nm (blue) in HEK293 cells (AID 720678)
How it was run: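 Auto fluorescence in the blue band was quantified as triamterene equivalency. HEK293 cells were seeded at 2,000/well, dosed after a 4-5 hr attachment, and kept overnight at 37C before the 405/460 nm reading.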

[8] = qHTS assay to test for compound auto fluorescence at 590 nm (red) in HEK293 cells (AID 720679)
How it was run: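 Autofluorescence equivalency to Rose Bengal sodium, 540/590nm, in HEK293 cells exposed overnight to 23 nL compound per well.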

[9] = qHTS assay to test for compound auto fluorescence at 535 nm (green) in HEK293 cells (AID 720680)
[10] = qHTS assay to test for compound auto fluorescence at 460 nm (blue) in HEK293 cell free culture (AID 720681)
How it was run: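 Blue fluorescence (Ex 405/Em 460 nm, triamterene-equivalent) was read immediately after pin transfer of compound or DMSO into medium (DMEM, 10% FBS) without cells.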

[11] = qHTS assay to test for compound auto fluorescence at 590 nm (red) in HEK293 cell free culture (AID 720683)
How it was run: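 Red-channel autofluorescence of compounds in culture medium (DMEM, 10% FBS), no cells, measured at 540/590 nm. Rose Bengal sodium is the reference fluorophore for equivalence.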

[12] = qHTS assay to test for compound auto fluorescence at 590 nm (red) in HepG2 cell free culture (AID 720684)
How it was run: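 No cells present: MEM + 10% FBS only. Compound pinned in, red label read (540/590 nm). Activity = fluorescence equivalent to Rose Bengal sodium.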

[13] = qHTS assay to test for compound auto fluorescence at 460 nm (blue) in HepG2 cell free culture (AID 720685)
How it was run: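 Cell-free plates of MEM plus 10% FBS received 23 nL compound or DMSO vehicle; blue-channel (405/460 nm) intensity scored against triamterene as reference fluorophore.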

[14] = qHTS assay to test for compound auto fluorescence at 535 nm (green) in HepG2 cell free culture (AID 720686)
[15] = qHTS assay to test for compound auto fluorescence at 460 nm (blue) in HepG2 cells (AID 720687)
How it was run: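 Blue-channel autofluorescence (Ex/Em 405/460 nm, triamterene-equivalent) was measured after 1 hr compound exposure at 37 C, 5% CO2. Cells were HepG2, plated overnight at 37 C in MEM plus 10% FBS.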

[16] = qHTS assay for small molecules that induce genotoxicity in human embryonic kidney cells expressing luciferase-tagged ATAD5 (AID 651632); further: nearly all actives have a fitted effect of over 15% in size
How it was run: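 DMSO vehicle served as the control. HEK293T reporter cells, 16 hr at 37C, then 30 min Amplite at room temperature; ATAD5 induction is measured as luciferase activity.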

[17] = qHTS assay to test for compound auto fluorescence at 535 nm (green) in HEK293 cell free culture (AID 720682)
How it was run: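 Fluorescein serves as the green reference fluorophore; each compound's intrinsic emission at 535 nm (excitation 485 nm) is reported as an equivalent amount of that dye, measured in serum-containing DMEM without cells.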

[18] = target: Glucocorticoid receptor (Homo sapiens) (UniProt P04150); test: qHTS assay to identify small molecule agonists of the glucocorticoid receptor (GR) signaling pathway (AID 720691; active means well fitted activation curve with a large enough effect in the signal ratio in the repeat runs, not every such curve was filed as active; the % refers to the signal ratio); details: GR-bla HeLa, beta-lactamase reporter ratio, 18 h; activation: at 62.4 µM (top of the series) unless noted
How it was run: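 Compounds in DMSO, alongside positive controls, were added to GR-bla HeLa reporter cells and incubated 18 h at 37 C; GRE-driven beta-lactamase was detected by fluorescence after 2 h with FRET substrate at room temperature.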

[19] = target: Glucocorticoid receptor (Homo sapiens) (UniProt P04150); test: qHTS assay to identify small molecule antagonists of the glucocorticoid receptor (GR) signaling pathway (AID 720692; active means well fitted inhibition curve with a large enough effect in the signal ratio in the repeat runs, not every such curve was filed as active; the % refers to the signal ratio)
How it was run: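 In a 1536-well cell format, compounds were added 4 h after seeding GR-bla HeLa cells, together with dexamethasone at 5 nM final; reporter activity was measured by FRET-substrate fluorescence following 18 h at 37 C.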

Measured: Potency

Chain of Glucocorticoid receptor (Homo sapiens) (P04150 whole entry, looked up): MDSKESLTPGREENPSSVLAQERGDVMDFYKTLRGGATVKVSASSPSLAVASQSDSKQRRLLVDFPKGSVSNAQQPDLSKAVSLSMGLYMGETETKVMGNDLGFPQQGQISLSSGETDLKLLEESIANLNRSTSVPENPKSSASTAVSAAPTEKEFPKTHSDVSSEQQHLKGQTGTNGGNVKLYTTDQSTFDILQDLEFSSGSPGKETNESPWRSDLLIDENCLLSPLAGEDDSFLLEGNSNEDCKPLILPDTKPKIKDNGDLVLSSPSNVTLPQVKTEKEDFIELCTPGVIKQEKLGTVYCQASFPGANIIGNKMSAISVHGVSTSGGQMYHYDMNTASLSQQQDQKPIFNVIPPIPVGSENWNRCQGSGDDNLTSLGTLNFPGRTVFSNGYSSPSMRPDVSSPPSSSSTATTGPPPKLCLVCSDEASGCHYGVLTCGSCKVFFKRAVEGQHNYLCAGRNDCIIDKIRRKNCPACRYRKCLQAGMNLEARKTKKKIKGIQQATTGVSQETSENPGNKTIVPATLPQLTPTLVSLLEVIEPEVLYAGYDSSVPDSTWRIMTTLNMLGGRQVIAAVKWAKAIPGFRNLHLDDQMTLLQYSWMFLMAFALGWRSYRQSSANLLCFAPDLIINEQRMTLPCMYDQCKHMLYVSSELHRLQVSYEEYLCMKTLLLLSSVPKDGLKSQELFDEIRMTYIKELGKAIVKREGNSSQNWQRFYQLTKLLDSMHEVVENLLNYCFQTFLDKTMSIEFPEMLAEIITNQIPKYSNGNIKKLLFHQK

O=C(O)c1ccco1
not listed: [16] | [17] | [18] | [19]
inactive: all other assays above

O=P(O)(OCc1ccccc1)OCc1ccccc1
not listed: [4] | [5] | [18] | [19]
inactive: all other assays above

CC(=O)[O][Al]
not listed: [5] | [16] | [17] | [18] | [19]
inactive: all other assays above

O=C(c1ccc(F)cc1)C1CCN(CCn2c(=S)[nH]c3ccccc3c2=O)CC1
not listed: [6] | [7] | [14] | [16] | [17]
inactive: all other assays above

COS(=O)(=O)C(F)(F)F
not listed: [16]
inactive: all other assays above

CCN(CC)CCNC(=O)c1cc(Br)c(N)cc1OC
not listed: [14] | [16] | [18] | [19]
inactive: all other assays above

O=[N+]([O-])c1ccc2[nH]ncc2c1
not listed: [16]
inactive: all other assays above
